Test results: publication PMC5540273 (PLoS ONE, 2017)

What was measured:
Details in all cases: concentration: 1 μM, replicates: in singlicate; n = 1
[1] = tested on: T1, ERK5
T1 construct: gene MAPK7

[2] = tested on: T2, ERK8
T2 construct: gene MAPK15

[3] = tested on: ERN1
[4] = tested on: T3, FAK
T3 construct: gene PTK2

[5] = tested on: FER
[6] = tested on: FES
[7] = tested on: FGFR1
[8] = tested on: FGFR2
[9] = tested on: FGFR3
[10] = tested on: FGFR4
[11] = tested on: FGR
[12] = tested on: FLT1
[13] = tested on: FLT3-autoinhibited
[14] = tested on: FLT3
[15] = tested on: FLT4
[16] = tested on: FRK
[17] = tested on: FYN
[18] = tested on: GAK
[19] = tested on: T4, GCN2(Kin.Dom.2,S808G)
T4 construct: gene EIF2AK4

[20] = tested on: GRK1
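Further: KINOMEscan kinase panel screen.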

SMILES	%Inh [1] [%]	%Inh [2] [%]	%Inh [3] [%]	%Inh [4] [%]	%Inh [5] [%]	%Inh [6] [%]	%Inh [7] [%]	%Inh [8] [%]	%Inh [9] [%]	%Inh [10] [%]	%Inh [11] [%]	%Inh [12] [%]	%Inh [13] [%]	%Inh [14] [%]	%Inh [15] [%]	%Inh [16] [%]	%Inh [17] [%]	%Inh [18] [%]	%Inh [19] [%]	%Inh [20] [%]
CN(C)c1cc(-c2ccc3c(N)n[nH]c3c2)nc(N)n1 [GSK2219329]	0	0	0	0	16	0	0	2	7	0	19	20	0	0	19	0	11	0	0	0
CCC(=O)c1c(-c2ccccc2)c2cc(Cl)ccc2c(=O)n1Cc1cc(S(C)(=O)=O)n(CCC(C)(C)O)n1	15	0	18	10	10	5	0	22	29	8	11	29	2	0	15	13	10	8	0	8
COc1cc2ncn(-c3cc(OCc4ccc(S(C)(=O)=O)cc4)c(C(N)=O)s3)c2cc1OC [GW869979]	0	12	6	2	0	0	0	5	4	0	0	0	14	4	15	0	0	7	0	10
CCC(=O)c1c(-c2ccccc2)c2cc(Cl)ccc2c(=O)n1Cc1ccc(C(=O)O)cc1	0	0	0	0	0	5	0	0	0	0	0	0	4	0	0	0	0	0	12	0
COc1cc2ncn(-c3cc(OCc4ccncc4Br)c(C(N)=O)s3)c2cc1OC [GW854278]	0	0	24	0	2	0	43	16	29	7	20	0	22	26	68	8	0	58	0	0
O=C1NC(=O)C(c2ccccc2)=C1Nc1cccc(O)c1 [SB-390534]	0	0	0	0	0	0	11	0	10	1	0	2	5	26	0	0	0	11	0	13
CCc1ccc(-c2ccc3c(c2)-c2nn(C)cc2S(=O)(=O)N3C)cc1	5	36	0	5	6	0	16	0	0	0	0	0	0	30	0	0	5	0	9	12
COC(=O)c1c(-c2ccccc2)c2cc(C)ccc2c(=O)n1Cc1ccccc1	0	0	0	0	0	0	0	0	0	0	2	0	13	0	0	0	0	0	0	0
Cc1cccc(-c2cc(-c3c[nH]nc3-c3ccccn3)ccn2)c1 [GW679395]	0	0	0	0	4	0	0	0	0	4	36	13	0	0	0	15	16	82	0	3
Nc1nc(-c2ccccc2F)c(-c2ccnc3ccccc23)s1 [GW560459]	0	0	0	0	13	0	0	0	0	75	7	30	0	25	0	0	39	79	6	0
COc1cccc(C2=C(N(C)c3ccccc3)C(=O)NC2=O)c1 [SB-334865]	0	0	0	0	0	0	0	0	3	19	13	16	0	0	0	5	13	0	0	5
COc1cc2ncn(-c3cc(OCCCc4ccccc4)c(C(N)=O)s3)c2cc1OC [GSK205189]	0	3	0	0	10	0	0	9	16	0	21	23	0	5	0	0	24	66	0	5
COc1ccc(-c2cc3c(C)nc(N)nc3n([C@H]3CC[C@H](OCCO)CC3)c2=O)cn1	12	0	0	0	13	1	7	0	0	0	14	11	0	0	0	0	0	0	0	0
COc1cc(Nc2nccc(N3CCC(NC(=O)C4COc5ccccc5O4)C3)n2)cc(OC)c1OC (stereo not drawn) [GSK1379761]	0	0	2	0	17	0	3	30	9	0	33	23	0	37	25	3	29	37	0	0
Nc1n[nH]c2nnc(-c3ccccc3)c(-c3ccccc3)c12 [GW554060]	0	50	7	0	21	0	4	25	32	1	7	20	0	8	0	5	2	1	8	0
Nc1nc(N)c2nc(-c3ccccc3)[nH]c2n1 [SKF-12778]	0	41	11	6	14	0	16	32	21	12	30	18	7	8	22	8	0	30	23	5
Cc1ccccc1COc1cc(-n2cnc3cc(Cl)ccc32)sc1C(N)=O [GW813349]	0	9	0	5	0	2	12	3	0	0	9	5	3	8	10	0	0	1	0	13
FC(F)(F)c1ccc(-c2ncn(CCCN3CCOCC3)c2-c2ccncc2)cc1 [SB-217780]	0	1	26	1	9	4	90	0	6	1	11	22	23	14	2	12	10	0	8	12
CN1C(=O)C(Nc2cc(Cl)c(O)c(Cl)c2)=C(c2ccc(Cl)cc2)C1=O [SB-404321]	0	0	0	0	0	0	0	0	9	0	0	0	0	0	0	0	0	0	6	0
Cl.NS(=O)(=O)c1cccc(Nc2cc(-c3ccc(F)cc3)n[nH]2)c1 [GW824645]	0	3	21	0	41	0	0	0	0	0	0	0	77	88	0	0	0	0	0	23
CCS(=O)(=O)c1ccc(OC)c(Nc2ncc(-c3ccc(F)cc3)o2)c1.Cl [GW591947]	0	0	8	0	29	0	3	0	0	12	0	26	0	0	6	0	9	0	16	0
